Each binder was assayed against CD276, Q5ZPR3.
CD276, Q5ZPR3, sequence (Q5ZPR3 whole entry): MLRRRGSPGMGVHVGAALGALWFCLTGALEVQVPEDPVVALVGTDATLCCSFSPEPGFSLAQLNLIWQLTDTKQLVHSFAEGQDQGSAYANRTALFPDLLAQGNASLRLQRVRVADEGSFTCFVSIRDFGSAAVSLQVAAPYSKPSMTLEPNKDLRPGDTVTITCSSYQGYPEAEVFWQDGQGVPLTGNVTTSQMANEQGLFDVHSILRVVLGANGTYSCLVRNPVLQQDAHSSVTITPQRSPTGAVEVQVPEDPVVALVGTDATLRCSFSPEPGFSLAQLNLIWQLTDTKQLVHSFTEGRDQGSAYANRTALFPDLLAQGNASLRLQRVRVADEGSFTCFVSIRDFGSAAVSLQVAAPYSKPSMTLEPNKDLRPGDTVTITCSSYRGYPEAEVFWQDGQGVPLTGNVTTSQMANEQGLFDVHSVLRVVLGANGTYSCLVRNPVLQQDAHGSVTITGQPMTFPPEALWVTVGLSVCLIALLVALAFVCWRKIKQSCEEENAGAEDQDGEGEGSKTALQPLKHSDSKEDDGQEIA

| Binder | binding in a display sort |
| --- | --- |
| design_486_d4f32670-1303-4d79-8413-1b14cb3eff50_845_dldesign_0_cycle1_af2pred (protein) SAAEQQLQQAKGYITLANAIARDPNPTPEQLQLAKEAAQQAIKLAEQVEKAVGEKGKEVKKQAEEALAKVQALL | not found (inactive) |
| design_486_d4f32670-1303-4d79-8413-1b14cb3eff50_394_dldesign_0_cycle1_af2pred (protein) AEANVALGKRMLEAGKKLAEETKELAKKAKKGEDKEGAKEAAKVALAFAETLELVAEGVPEIAEELKKAAKELKEAAEKALKAAKAA | not found (inactive) |
| design_486_d4f32670-1303-4d79-8413-1b14cb3eff50_4_dldesign_0_cycle1_af2pred (protein) REEKVEEARRLAQRALNAASKAVVGITSGSLSPEEIQALIDEATEALERAKELAPYATPAVREAIELAEALLQQAKEL | not found (inactive) |
| design_391_ca6baf5d-2451-47ba-bffc-fc886679966a_1932_dldesign_0_cycle1_af2pred (protein) AQANAELTLRTLEAAGRAALALARASDAETAARILDAFRKTSAVLIESGAAAGPEAAKKVKELADKYLAELEAIVAAKAAEAA | not found (inactive) |
| design_486_d4f32670-1303-4d79-8413-1b14cb3eff50_135_dldesign_0_cycle1_af2pred (protein) EREEEVERRREEVVRAAELVAAIARAVGDEETARLAEEAKRLAEEGGEEGVERARELVREAMVRIAKRLAEKS | not found (inactive) |
| design_391_ca6baf5d-2451-47ba-bffc-fc886679966a_2271_dldesign_0_cycle1_af2pred (protein) AAAEKEKEAEAKELFEKARKLAAEAAKLAVKAVGLSEEAYQLANEALQYAIEALEIVSAGEDLEKAKELLEKAQEKLKKATELVKKL | not found (inactive) |
| design_486_d4f32670-1303-4d79-8413-1b14cb3eff50_402_dldesign_0_cycle1_af2pred (protein) ADEEKVKQAKKLAEEALRLAKEDPEKAKKKLEEAAKLAAASPAALEILLSVAGELYRINPEVGKAARQAFATAATAIV | not found (inactive) |
| design_391_ca6baf5d-2451-47ba-bffc-fc886679966a_2349_dldesign_0_cycle1_af2pred (protein) NQAKLAEVFARAQEVIKRREEVRKRAEELSEEKREKVLKLLEESTKYLQEAFRAIAKGDAENAKKYVDKAEKLVEEAEKA | not found (inactive) |
| design_486_d4f32670-1303-4d79-8413-1b14cb3eff50_567_dldesign_0_cycle1_af2pred (protein) DTVVANALAAQLVLEAIGLAAAGNIEEALKKLREAAKVASPESAAVLEAAARTIAEEGLPPEEAVAVFNAALAVVQKNAIAAA | not found (inactive) |
| design_486_d4f32670-1303-4d79-8413-1b14cb3eff50_1067_dldesign_0_cycle1_af2pred (protein) ANAAQIKAAAQAAYKSAKEIAEEALELAKEGKKEEAEKKLKGAEKLGEIAAALAAQYGAAGDPAEGAALAKDIKEYLKEAKKELEKL | not found (inactive) |
| design_486_d4f32670-1303-4d79-8413-1b14cb3eff50_103_dldesign_0_cycle1_af2pred (protein) AEAEEFAEKAKEKAKEAVKVYAKDPEAGAAKLNALQAEAARKAIADPRYNPALAAVVEEALKANEVAKAA | not found (inactive) |
| design_486_d4f32670-1303-4d79-8413-1b14cb3eff50_1137_dldesign_0_cycle1_af2pred (protein) MEEAEEVMRRTFELAREARELRAEAERLAKLAEESGEAAPEAAAARAKAEEKVAEARRLGEEYPGAAALAEGTLAG | not found (inactive) |
| design_486_d4f32670-1303-4d79-8413-1b14cb3eff50_565_dldesign_0_cycle1_af2pred (protein) MTEEELIQRTADANVRQVRRVAVEEGLEAGRRQLELNVKSLESVGATEIAAEMERRAEAALAEAAAELARRAAE | not found (inactive) |
| design_391_ca6baf5d-2451-47ba-bffc-fc886679966a_2108_dldesign_0_cycle1_af2pred (protein) TAAAALAAAKAALATAKAAGLPARYLEMAEAALAVATSAAASGDPAHQKAALAFSSAVLAAIEAEAAKRA | not found (inactive) |
| design_486_d4f32670-1303-4d79-8413-1b14cb3eff50_798_dldesign_0_cycle1_af2pred (protein) GVQALAAATLEAMELAKKIGANEAVRNLGAALAVAGTRHPELAPEFTKRVEELLKLAKEAAKGDKEEAAKLVAEEARKLRDAALAA | not found (inactive) |
| design_486_d4f32670-1303-4d79-8413-1b14cb3eff50_819_dldesign_0_cycle1_af2pred (protein) SLEELRRKAVRKAQEAMATASKVAIAAKAAGDAATAAKANELLVKAQEALKEAVEGKNVEEALRRAEELLEEAKKLAKE | not found (inactive) |
| design_486_d4f32670-1303-4d79-8413-1b14cb3eff50_897_dldesign_0_cycle1_af2pred (protein) NPQGEAAVRYAEIAARARRLAEEARAAGREELAAEFQRIAEAARAALRRAVAANVAGEDRSEELVAEAERLERELEELERRFR | not found (inactive) |
| design_486_d4f32670-1303-4d79-8413-1b14cb3eff50_973_dldesign_0_cycle1_af2pred (protein) DPAERAAEFRRRAEEVAAIYLAAAQANPAMAPVMAANVLATMRAWAAVWADNPAVAAAALEVGREAAARIA | not found (inactive) |
| design_486_d4f32670-1303-4d79-8413-1b14cb3eff50_760_dldesign_0_cycle1_af2pred (protein) EAEEAARRARELAERARAARDAGLADPAKANEALGVALDAMRELAEIAERYPEVAEVAREAARVAAEAATALAKQAAAYYAAQRA | not found (inactive) |

| Binder | binding in a display sort |
| --- | --- |
| design_486_d4f32670-1303-4d79-8413-1b14cb3eff50_30_dldesign_0_cycle1_af2pred (protein) AAAARAKAGVYTGEGFEKVREGERLRREGDPRAVEEYEEAAKLFEKAAEYYAQVNPGAAAGVAAMAKQVRERAEEYREEL | not found (inactive) |
| design_391_ca6baf5d-2451-47ba-bffc-fc886679966a_1909_dldesign_0_cycle1_af2pred (protein) VGLAKAAELAVESAKQAVEQAEALAKAGKDPKQALALTDQAKLAADTAKAIAKQVEKEDPEKGKKLKEEAEKVKKKAEEVEKKIK | not found (inactive) |
| design_486_d4f32670-1303-4d79-8413-1b14cb3eff50_521_dldesign_0_cycle1_af2pred (protein) DAAALAARTARAIRDQAVRTVAAEEGPEAAEIARAAGEAVLAGDFEEGRRLAERVGRARAFVLSNVESIALLVEG | not found (inactive) |
| design_486_d4f32670-1303-4d79-8413-1b14cb3eff50_34_dldesign_0_cycle1_af2pred (protein) AAEKAIKVLEEAKKEAAKDPGDGKAAIEAIEKAIEAVKANPNNAGIGQAMVILAEAAAKASPKTRAVLSKAIAELSQVAI | not found (inactive) |
| design_391_ca6baf5d-2451-47ba-bffc-fc886679966a_2255_dldesign_0_cycle1_af2pred (protein) DPLLAAARAVAAAALAAVRDGAARGAEAAEQALTFALNLLAAQARRAERELAGDPALRARVLAILDAARAEVRALGEALIAAAR | not found (inactive) |
| design_391_ca6baf5d-2451-47ba-bffc-fc886679966a_1789_dldesign_0_cycle1_af2pred (protein) DALAQAIAQIKEMGDIALALAQDALANPAIAAGAIRAAQSLVKHMLALGKAAGPEAAAVAEKEAAKVNAAIAQAKAA | not found (inactive) |
| design_391_ca6baf5d-2451-47ba-bffc-fc886679966a_1764_dldesign_0_cycle1_af2pred (protein) DPLEEALKEFEEALKLARELAEAVAALNPEEGERAREAIKEAEKRAKEALKLSPEEAAKAIREIRNELMRRVMREGARALAAA | not found (inactive) |
| design_391_ca6baf5d-2451-47ba-bffc-fc886679966a_2389_dldesign_0_cycle1_af2pred (protein) GKEEEAKEAVERARELAKKMIEEAEKAAKEDLGKAIEVLKKGNEELLELAEEAEELDPEAGEEIRELATQAISEAVKKMVAIQLAK | not found (inactive) |
| design_486_d4f32670-1303-4d79-8413-1b14cb3eff50_194_dldesign_0_cycle1_af2pred (protein) GVEEAYDVAKALAEQAIKANAADPEAKKKAEEALKKAEEAYKNAPKIDPAEAAYKIMKEAAKAAKQYLAAVAK | not found (inactive) |
| design_391_ca6baf5d-2451-47ba-bffc-fc886679966a_2408_dldesign_0_cycle1_af2pred (protein) SAAAVAAALAAAEASVKTAERFAEEAEKAVDDPERATRLGESARQNIEVALALADDAAATDPAAAPKAAEIKKRAEEVRKRIEEVLKK | not found (inactive) |
| design_486_d4f32670-1303-4d79-8413-1b14cb3eff50_440_dldesign_0_cycle1_af2pred (protein) AGKEIAKKMGKAVAERLAKQAPSVAEEAKKAAEAIEKGDYEEAKKEAEKALEIGKKNPKEYKVVKAGVETLKVLADAIAAS | not found (inactive) |
| design_486_d4f32670-1303-4d79-8413-1b14cb3eff50_1043_dldesign_0_cycle1_af2pred (protein) AAEKEAEAARLERLMQAYVAAAMAGAARVTGNEATAAAQLAKARALDPEVAGELEAAVLADPQAALAEALERARAAEERLRALREE | binds (active) |
| design_486_d4f32670-1303-4d79-8413-1b14cb3eff50_788_dldesign_0_cycle1_af2pred (protein) MREEAERVRRRAEEVEELAAKASPAVAAQVRARARAARTFAEAALRSPDPELAAQAVAAAEANVEAAEQLLAADA | not found (inactive) |
| design_486_d4f32670-1303-4d79-8413-1b14cb3eff50_969_dldesign_0_cycle1_af2pred (protein) AQAERDAAARKIAAAHLNHAAKVAEALAKEAKDPKVKKKLKEAAKKAKELAKEAAKGNAAEAGEKAVEAAKLLAEARRLYEEDK | not found (inactive) |
| design_486_d4f32670-1303-4d79-8413-1b14cb3eff50_300_dldesign_0_cycle1_af2pred (protein) SELDEELLERAKRLLETAKAAGAAGDKETVQQALGEAVELAAEAQRHRDVVSEETWQAIQQALNTAAQHAIAL | not found (inactive) |
| design_391_ca6baf5d-2451-47ba-bffc-fc886679966a_2026_dldesign_0_cycle1_af2pred (protein) AAKEALEKAKEKAEEIKAIADDVAKKAAAGTITPEEVAAALAKAIELAKEASEYLKEVPEAEAEEIAREVNAAMAKLNKAAVKALA | not found (inactive) |
| design_486_d4f32670-1303-4d79-8413-1b14cb3eff50_66_dldesign_0_cycle1_af2pred (protein) AEAEAAAEAAAAAARAAAAAGDFATAVAITTTFAAANPALAWRVANAALAAFSQAARDPATAAAANAAMAAVVDTLRALSS | not found (inactive) |
| design_486_d4f32670-1303-4d79-8413-1b14cb3eff50_721_dldesign_0_cycle1_af2pred (protein) MNLYESTLLVAEGAIQTAQQAAELATDPAIKAQAKELKERAQEIRDRVKARGTATNEEGQEAVRLLNQASKLLAQAK | not found (inactive) |
| design_391_ca6baf5d-2451-47ba-bffc-fc886679966a_2338_dldesign_0_cycle1_af2pred (protein) AEAAKQAALNTAGILAATVGAEAAAAAGLEAITVYGASIGDVLKATTTIASATSPQARANATRAVALISRALIAS | not found (inactive) |

Source: PMC13494018
